Assay outcomes deposited in PubChem BioAssay by Sanford-Burnham Center for Chemical Genomics.
eIF4H FP inh = inhibitors of RNA binding by human eIF4H; Q15056; eIF4H fluorescence polarization binding assay; inhibition, % at 35 µM; 290,000 compounds, 0.94% hits; AID 2012;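 note: calls also rest on retests at 20 µM and on dose response follow-up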
A3A deaminase = blocks human APOBEC3A ssDNA deamination; 330,000 compounds, 0.41% hits; P31941; recombinant A3A, FAM/TAMRA ssDNA deamination fluorescence; inhibition, % at 20 µM; AID 493011;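 active = at least 40% inhibition at 20 µM here, with at most 30% in a related deaminase screen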;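 note: plate controls were A3A with DMSO for no effect and wells lacking A3A enzyme for full effect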
Target sequence (P31941 whole entry, looked up): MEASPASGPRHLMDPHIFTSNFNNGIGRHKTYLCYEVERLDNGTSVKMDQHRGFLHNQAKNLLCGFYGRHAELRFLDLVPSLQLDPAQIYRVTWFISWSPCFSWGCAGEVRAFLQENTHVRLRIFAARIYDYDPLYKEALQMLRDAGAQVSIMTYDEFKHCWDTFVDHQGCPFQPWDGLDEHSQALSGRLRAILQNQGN
PHOSPHO1 block = inhibitors of human PHOSPHO1 phosphatase; AID 1565; 290,000 compounds, 1.1% hits; Q8TCT1; recombinant PHOSPHO1, absorbance phosphatase assay; inhibition, % at 13.3 µM; in the data active = inhibition above about 60%
PABP1 MLLE inh = blocks PAM2 peptide binding to the PABP1 MLLE domain. GST-MLLE / FITC-PAM2 fluorescence polarization. inhibition, % at 20 µM. 360,000 compounds, 0.36% hits. AID 588489. P11940; in the data active = inhibition above about 35%, passing the limit was not always enough;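 note: plate controls were DMSO wells with GST-MLLE for no effect and wells lacking GST-MLLE protein for full effect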
PABP FP inh = PABP-poly(A) binding inhibition; PABP-poly(A) RNA binding, fluorescence polarization; calls only at 35 µM; 290,000 compounds, 1% hits; AID 2014;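 note: calls also rest on retests at 20 µM and on dose response follow-up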
A3G deaminase = blocks human APOBEC3G single-stranded DNA deamination. Q9HC16. recombinant A3G, ssDNA deamination FAM/TAMRA fluorescence. inhibition, % at 20 µM. 330,000 compounds, 0.28% hits;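 active = inhibition of at least 40% at 20 µM, with no more than 30% in the related APOBEC3A deaminase screen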;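 note: plate controls were DMSO wells with A3G for no effect and wells lacking A3G enzyme for full effect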
Target sequence (Q9HC16 whole entry, looked up): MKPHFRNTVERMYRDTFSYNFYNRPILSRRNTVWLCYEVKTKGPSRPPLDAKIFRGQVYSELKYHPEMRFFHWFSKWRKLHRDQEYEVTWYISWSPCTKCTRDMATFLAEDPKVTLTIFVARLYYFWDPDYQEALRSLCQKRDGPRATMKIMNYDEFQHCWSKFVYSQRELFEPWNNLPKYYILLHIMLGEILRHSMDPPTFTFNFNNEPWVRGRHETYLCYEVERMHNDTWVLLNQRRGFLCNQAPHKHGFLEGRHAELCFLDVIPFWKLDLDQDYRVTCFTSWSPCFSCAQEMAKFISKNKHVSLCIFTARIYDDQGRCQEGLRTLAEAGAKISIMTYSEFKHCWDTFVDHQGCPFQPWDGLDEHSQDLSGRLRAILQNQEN
A3A conf = APOBEC3A (human) deaminase inhibition, confirmed; shares compounds with A3A deaminase; recombinant A3A, ssDNA deaminase UDG fluorescence assay; inhibition, % at 20 µM; AID 493151; 1,400 compounds, 63% hits;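 active = inhibition reaching a set limit, 80% of the first screen's cutoff, at 20 µM in any replicate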;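 note: plate controls were DMSO wells with A3A for no effect and wells lacking A3A enzyme for full effect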
UDG A3A counter = UDG inhibition in APOBEC3A counter-screen; shares compounds with A3A deaminase; UDG counterscreen, FAM/TAMRA uracil oligo fluorescence; inhibition, % at 20 µM; 1,000 tested, under 10 active; AID 504714
Starred values were filed as active, the others as inactive; i = inactive; ? = inconclusive; . = not tested or not shown; + = active, no number. Rows were chosen to be rich in hits. Some 2.6% of all compounds tested hit in one or more screens of this group. Unless noted, the rule behind the calls is not given here.

SMILES	eIF4H FP inh	A3A deaminase	PHOSPHO1 block	PABP1 MLLE inh	PABP FP inh	A3G deaminase	A3A conf	UDG A3A counter
CN(C(=O)COC(=O)CSCc1cccc(Cl)c1)c1c(N)n(Cc2ccccc2)c(=O)[nH]c1=O	.	10.5	.	-6.2	.	-0.7	.	.
O=C(N/N=C\c1ccc[nH]1)C1COc2ccccc2O1 (centres undefined)	-4.7	-2.4	8.1	7.2	i	-6.2	.	.
COc1ccc(CNC(=O)C2CCN(S(=O)(=O)c3ccc(N4CCCC4=O)cc3)CC2)cc1	.	.	.	-0.5	.	.	.	.
CN1CCN(C(c2ccccn2)c2cc(Cl)c3cccnc3c2O)CC1 (centres undefined)	28.0	2.4	-22.6	43.2*	i	3.3	.	.
COC(=O)c1ccc(-n2c(C)cc(C(=O)CSc3ccc(NC(C)=O)cc3)c2C)cc1	-5.3	-5.6	2.4	29.4	i	-4.3	.	.
CC(C)(C)C(=O)OCc1nc(-c2ccc(C(F)(F)F)cc2)cs1	0.7	0.9	24.4	10.1	i	0.9	.	.
CCC(C)N(C(=O)c1csnn1)C(C(=O)NC(C)(C)C)c1ccccc1 (centres undefined)	-3.4	61.6*	5.9	2.5	i	-4.5	-9.1	-0.1
Cc1ccc(CN2C(=O)N/C(=C\c3cccn3-c3cccc(C(=O)O)c3)C2=O)cc1	90.1	79.0*	-31.5	7.4	+	27.5	79.7*	-2.7
O=C(Nc1ncc2c(n1)-c1ccccc1OC2)c1cccc([N+](=O)[O-])c1	3.4	0.7	12.5	-7.9	i	1.4	.	.
CCOc1c2ccc(C(=O)N[C@H](C)C3CCCCC3)cc2nn1CC	-4.4	1.4	-15.2	8.2	i	-11.2	.	.
Cc1cc(Cl)ccc1NC(=O)c1ccc2c(c1)CCN2S(C)(=O)=O	-5.4	-5.3	47.9	-1.4	i	-8.6	.	.
O=C(O)CC(Cc1ccc(Cl)cc1)C(=O)Nc1cc(Cl)ccc1Cl (centres undefined)	1.1	-5.1	44.4	-7.0	i	-3.1	.	.
Cc1cc(/C=C2\SC(=O)N(C)C2=O)c(C)n1-c1ccc(S(N)(=O)=O)cc1	1.3	50.2*	-16.3	-113.3	i	15.7	63.2*	-0.8
CSc1nc2sc3c(c2c(=O)n1C1CCCCC1)CCN(C)C3	-4.7	47.2*	-13.9	-108.3	i	18.5	20.5	.
CCOc1ccc(CNC(=S)N/N=C/c2ccncc2)cc1	-7.2	-3.1	0.8	25.3	i	-5.8	.	.
CCn1c(CNC(=O)COc2ccc(C(C)C)cc2)nnc1SCC(=O)Nc1cc(F)ccc1C	4.4	77.7*	-66.8	-105.6	i	22.9	76.8*	10.5
CN(C(=O)COC(=O)CSc1cc(Cl)ccc1Cl)c1c(N)n(Cc2ccccc2)c(=O)[nH]c1=O	.	40.8*	.	-28.2	.	8.1	-0.8	.
COc1ccccc1OCCSc1nnc(CNC(=O)c2ccco2)n1C	2.6	47.8*	-10.1	-97.9	i	5.8	27.1	.
Cc1ccc(/C=C/c2ccc(N(C)C)cc2)[n+](C)c1	?	59.8*	19.9	-175.5	?	5.6	66.9*	-2.9
Cc1ccc(NC(=O)CN2C(=O)S/C(=C/c3ccc(-c4cc(C(=O)O)ccc4C)o3)C2=O)cc1C	37.9	63.2*	48.9	-4.4	+	12.3	43.0*	-3.9
COc1ccccc1CCNC(=O)c1cccc(S(=O)(=O)NCc2ccccc2)c1	.	0.1	.	5.0	.	-5.8	.	.
CCN(CC)CCNC(=O)c1ccc(NC(=O)C2CC(=O)N(c3ccc4c(c3)OCCO4)C2)cc1 (centres undefined)	.	48.1*	.	-108.3	.	4.8	51.8*	-3.8
CCCCCCn1c(=O)n2n(c1=O)C[C@]1(OC(=O)NCc3ccccc3)CN(S(=O)(=O)c3ccc(C)cc3)C[C@]1(O)C2	.	.	.	3.9	.	.	.	.
COc1ccccc1NNC(=O)c1cc(C(C)(C)C)nn1Cc1ccccc1	-15.9	-2.7	-3.6	0.9	i	-2.8	.	.
CCOc1cnc(-c2c(-c3c(F)cccc3Cl)noc2C)o1	-15.9	-1.4	6.2	-5.2	i	-7.4	.	.
SMILES	eIF4H FP inh	A3A deaminase	PHOSPHO1 block	PABP1 MLLE inh	PABP FP inh	A3G deaminase	A3A conf	UDG A3A counter
Cc1c(NC(=O)c2cc(-n3cnnc3)ccc2Cl)cccc1-c1nc2ccccc2o1	-7.7	46.3*	12.6	-120.8	i	24.8	64.5*	-1.9
COC(=O)C(C)N1C(=O)S/C(=C\c2ccc(-c3ccc(C(=O)O)cc3C)o2)C1=O (centres undefined)	51.7*	51.0*	52.2	-97.1	+	12.0	62.2*	-2.2
O=C(COc1cccc(C(F)(F)F)c1)NCC(c1ccco1)N1CCCC1 (centres undefined)	.	46.3*	.	-28.5	.	2.2	3.4	.
O=C1C=C(Nc2ccccc2)C(=O)c2ccccc21	3.0	65.1*	7.3	5.1	i	-8.5	-1.4	2.8
Cc1ccc(N(Cc2cc3cccc(C)c3[nH]c2=O)S(=O)(=O)c2ccccc2)c(C)c1	-0.5	54.3*	6.2	-130.7	i	22.4	66.6*	0.7
Cn1c(=O)c2c(-c3ccccc3)n(-c3cccc(O)c3)cc2n(C)c1=O	.	.	.	19.2	.	.	.	.
C[N+]1(C)CCC(=C2c3ccccc3CC(=O)c3sccc32)CC1	-1.9	52.2*	-108.6	-115.9	i	27.6	53.2*	.
CN(C)c1ccc(-c2n[nH]c(=S)n2-c2ccccc2)cc1	-10.4	-1.5	29.2	-2.8	i	22.5	.	.
O=C(COC(=O)c1cccnc1)NC1CCCc2ccccc21 (centres undefined)	78.0*	.	20.1	8.4	i	.	.	.
CN(C)c1cc[n+](CC(=O)N2CCCc3ccccc32)cc1	-3.5	-4.3	37.9	0.8	i	-4.6	.	.
CCCCN1C(=O)Cc2c1nc(N)c1c(N)nc(N(CCC)CCC)c(C#N)c21	10.5	.	0.9	13.8	i	.	.	.
O=[N+]([O-])c1ccc(Nc2ccccn2)c([N+](=O)[O-])c1	-11.0	3.3	-15.5	0.0	i	0.8	.	.
COc1ccccc1CNC(=O)C(=O)c1cn(CC(=O)N2CCCC2)c2ccccc12	2.3	-0.5	61.6*	4.2	i	1.0	.	.
CCCn1c(SCC(=O)c2ccc3c(c2)OCCO3)n[nH]c1=O	0.7	-2.2	17.2	-41.6	i	-15.1	.	.
